The panel holds about 83,000 compounds, 20% with a hit somewhere; the sample as a whole holds those more often.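 Interpretation: 100, growth as untreated; towards 0, rising growth inhibition; 0, no net growth; 0 to -100, cell death. Compounds scoring below 10 were considered active.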 Activity calls are given as the source filed them.
test system: NCI-H226 lung; test: NCI-60 one-dose screen, 48 h (100 = growth as untreated, 0 = no growth, -100 = all killed); conditions: 10 µM

SMILES | growth
Cc1ccc(/C=C/C(=O)c2ccc(NC(=O)CSc3nnc(-c4c[nH]c5ccccc45)n3-c3ccccc3)cc2)cc1 | 80.7% (inactive)
O=C(CSc1nnc(-c2ccc3nc(-c4ccccc4)[nH]c3c2)o1)Nc1ccc(Br)cc1 | 80.2% (inactive)
O=C(CNc1nc(-c2ccccc2)cs1)Nc1ccccc1 | -2.46% (active)
O=C(/C=C/Nc1ccc(F)cc1F)c1ccc2c(c1)Nc1ccccc1S2 | 53.2% (inactive)
COc1cc(Cn2c(C(F)(F)F)cc3c(Cl)ncnc32)ccn1 | 72.2% (inactive)
COc1ccc(-c2cc(C(=O)N=Nc3c(O)[nH]c4ccc(F)cc34)c3ccccc3n2)cc1 | 68.3% (inactive)
O=C(Nc1ccccc1)Nc1nc2ccccc2s1 | 72.1% (inactive)
O=C(CSc1nnc(-c2ccc3nc(-c4ccccc4)[nH]c3c2)o1)Nc1ccc(Cl)cc1 | 31.4% (inactive)
CCOc1ccc(Nc2nc3ccccc3nc2Nc2ccc(OCC)cc2)cc1 | 85.6% (inactive)
CNC(=O)c1cc(-c2ccc(NC(=O)Nc3ccc(C)cc3)cc2)nc2cccnc12 | 61.4% (inactive)
Cc1ccc(C(=O)Nc2ccc(-n3c(C)nc4c(cnn4-c4ccccc4)c3=O)cc2)cc1 | 54.8% (inactive)
COc1ccc(-c2cc(-c3cc(C(=O)c4ccccc4)n4ccc(C)cc34)nc(N)c2C#N)cc1 | 36.4% (inactive)
C[C@H]1[C@H](C)CC[C@]2(COC(=O)CCC(=O)NCC#CCN3CCNCC3)CC[C@]3(C)C(=CC[C@@H]4[C@@]5(C)CCCNC(C)(C)[C@@H]5CC[C@]43C)[C@H]12 | 75.6% (inactive)
O=c1[nH]c2ccc(Cl)cc2cc1CSc1ccc(Nc2nccc(-c3ccc(Cl)cc3)n2)cc1 | 66% (inactive)
COc1ccc(-c2cc(C(=O)N=Nc3c(O)[nH]c4ccccc34)c3ccccc3n2)cc1 | -36% (active)
COc1ccc(-c2nc(S(=O)(=O)c3ccc(C)cc3)c(S(=O)(=O)CC(=O)N(C)Cc3ccccc3)o2)cc1 | 78.7% (inactive)
COc1ccc(C(C)=C(c2ccc(OCCCN(C)C)cc2)c2ccc(OCCCN(C)C)cc2)cc1 | -82.2% (active)
COc1cc2c3c(n(CCCNCCO)c(=O)c2cc1OC)-c1nc2c(cc1C3=O)OCO2 | -88.5% (active)
c1ccc(C(=C(c2ccc(OCCN3CCCCC3)cc2)c2ccc(OCCN3CCCCC3)cc2)C2CCCC2)cc1 | -15.5% (active)
O=C(CSc1nnc(-c2c[nH]c3ccccc23)n1-c1ccccc1)Nc1ccc(C(=O)/C=C/c2ccc(Cl)cc2)cc1 | 74.8% (inactive)
COc1cnc2c(c1)C(=O)c1c-2n(CCCNC(C)C)c(=O)c2cc(OC)c(OC)cc12 | 41.4% (inactive)
COc1ccc(NC(=O)CSc2nnc(-c3ccc4nc(-c5ccc(Cl)cc5)[nH]c4c3)o2)cc1 | 80.3% (inactive)
CN(CCO)c1oc(-c2ccccc2)nc1[P+](c1ccccc1)(c1ccccc1)c1ccccc1 | -11.8% (active)
CN1CCc2c(sc3ncnc(N/N=C/c4ccc5ccccc5c4)c23)C1 | 86.1% (inactive)

— PubChem BioAssay (NCI)
